# From PubChem BioAssay
# In the library only some 18% were active in any assay of this set; here they are far more common.
# LDHA inh: blocks human lactate dehydrogenase A; P00338; purified LDHA, NADH/diaphorase-resazurin fluorescence; active compounds read low; activity change, % (values are at about 110 or 230 µM); 480,000 compounds, 0.15% hits; AID 1347041; in the data active means activity change below about -30%; inconclusive means mostly about -25% to -30%;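 further: plate controls were DMSO wells for no effect and wells without enzyme for full effect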
#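 Human LDH5 (2 nM) was incubated with 0.06 mM NADH and 0.2 mM pyruvate for 5 min at room temperature in Tris pH 7.4. Remaining NADH was coupled through diaphorase/resazurin, and resorufin fluorescence was read at 0 and 20 min.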
# IL-1B inflam inh: blocks inflammasome-driven IL-1 beta release; THP-1 LPS/ATP IL-1B secretion, AlphaLISA, 16 h; active compounds read low; AID 743279; activity change, % at 57.5 µM; 360,000 compounds, 4.7% hits; in the data active means activity change below about -50%; inconclusive means mostly about -30% to -49%
#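 THP-1 cells pretreated 1 hr with compounds (up to 57.5 uM final), then stimulated with LPS (250 ng/mL final) plus ATP (1.25 mM final); secreted IL-1B measured by AlphaLISA after 16 hr, decreased signal indicating inhibition.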
# DT40 TDP1 CPT: DT40-hTDP1 cell growth loss with CPT; AID 686979; 420,000 compounds, 12% hits; chicken DT40 Tdp1-/-;hTDP1 cells + 20 nM CPT, ATP luminescence, 48 h; Potency, µM (highest dose often 46.2 µM), for the others: at the highest dose activity change, negative = growth inhibition, most hits filed as inhibitors; further: potency means the concentration at half of the fitted maximal effect; nearly all actives have a fitted effect of over 55% in size
#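 Cell growth measured by CellTiter-Glo luminescence after a minimum 48 h, 37 C compound exposure with 20 nM CPT in Tdp1-knockout DT40 cells stably expressing hTDP1, seeded 400/well; qHTS titration format.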
# RORg inh: inhibitors of mouse ROR gamma transcriptional activity. P51450. Potency, µM (series often up to 53.6 µM), for the others: at the top dose activity change, negative = inhibition, usual class: inhibitors. AID 2551. 310,000 compounds, 5.4% hits. Drosophila S2 Gal4-RORgamma UAS-luciferase reporter, 20 h; further: potency means the concentration at half of the fitted maximal effect; nearly all actives have a fitted effect of over 60% in size
# Target sequence (P51450 whole entry, looked up, the tested form may be a part): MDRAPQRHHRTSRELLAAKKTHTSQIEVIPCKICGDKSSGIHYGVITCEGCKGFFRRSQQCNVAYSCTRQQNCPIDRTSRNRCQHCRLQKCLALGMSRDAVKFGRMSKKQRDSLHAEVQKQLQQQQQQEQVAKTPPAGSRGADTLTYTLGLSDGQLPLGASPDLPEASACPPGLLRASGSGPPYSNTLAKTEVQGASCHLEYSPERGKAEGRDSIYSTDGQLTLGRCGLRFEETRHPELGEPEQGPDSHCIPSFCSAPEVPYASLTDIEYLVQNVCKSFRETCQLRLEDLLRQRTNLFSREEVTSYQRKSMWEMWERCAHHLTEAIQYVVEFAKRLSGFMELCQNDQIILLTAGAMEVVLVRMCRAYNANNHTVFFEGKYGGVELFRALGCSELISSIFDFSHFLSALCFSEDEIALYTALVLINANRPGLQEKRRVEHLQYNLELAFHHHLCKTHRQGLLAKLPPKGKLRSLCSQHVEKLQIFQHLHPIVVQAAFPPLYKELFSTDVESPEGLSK
#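 Schneider cells (Drosophila), stable Gal4 DBD–ROR gamma + UAS-luc; 1 hr cmpd preincubation; Cu2+ induction 700 uM final; 20 hr ambient; luminescence.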
# TDP1 cell noCPT: qHTS for Inhibitors of human tyrosyl-DNA phosphodiesterase 1 (TDP1): qHTS in cells in absence of CPT | Potency, µM (top dose mostly 46.2 µM), for inactives: top-dose activity change, negative = growth inhibition, hits mostly inhibitors | AID 686978, 2013 | DT40 Tdp1-/- hTDP1 cells, no CPT, ATP luminescence, 48 h | 420,000 compounds, 15% hits; further: potency means the concentration at half of the fitted maximal effect; nearly all actives have a fitted effect of over 55% in size
#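 Seeded 400 DT40-hTDP1 cells/well (vehicle DMSO, no 20 nM CPT); pinned compounds; ≥48 hr at 37 °C; CellTiter-Glo luminescence as viability measure.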
# VP16 counter: Gal4-VP16 reporter inhibition counter-screen. 310,000 compounds, 3.5% hits. Drosophila S2 Gal4-VP16 UAS-luciferase, luminescence, 20 h. Potency, µM (series often up to 53.6 µM), for the others: at the highest dose activity, negative = inhibition, usual class: inhibitors. AID 2546;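 further: Gal4-VP16 expression switched on by copper sulfate through the metallothionein promoter; potency means the concentration at half of the fitted maximal effect; nearly all actives have a fitted effect of over 50% in size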
# * marks the source's active call; other numbers are inactive results; ? = inconclusive; / = no result shown; [ ] = dose if it differs, or a comment. Unless noted, the call rests on the fitted dose curve; in most records, active means well fitted curve in the direction sought with a large enough effect; inconclusive means small, poorly fitted or top-dose-only effect, or another doubt; inactive means no such curve, though single readings can be large; an effect the other way counts as inactive or inconclusive. Unless noted, on the % scale 0 is the no-effect control and ±100 the full control effect.
SMILES,LDHA inh,IL-1B inflam inh,DT40 TDP1 CPT,RORg inh,TDP1 cell noCPT,VP16 counter
Cc1ccc2nc(C)c(C(=O)N(C)CCOc3ccc(F)cc3)cc2c1,20,/,/,/,/,/
O=C(CCC(=O)N/N=C/c1cc(Cl)cc(Cl)c1O)NCc1ccccc1,8,166,?,?,23µM*,?
Nc1nonc1-n1nnc(C(=O)N/N=C/c2ccccc2Cl)c1-c1ccc2c(c1)OCO2,-6,0,-19%,19%,-12%,-22%
COc1ccc(NC(=O)c2ccc(S(=O)(=O)N3CCCCCC3)cc2)c(OC)c1,-18,-11,-27%,15%,13µM*,-5%
CCN(CC)CCNC(=O)CCc1c(C)nc2c(c(C)nn2-c2ccc(C)cc2)c1C,0,0,21µM*,?,13µM*,?
COc1cccc(N2C(=O)C(CC(=O)Nc3ccccc3)N(CCc3sccc3C)C2=O)c1 (stereo not given),3,/,18µM*,/,?,/
CCN(CC)C(=O)c1sc2c(c1C)c(=O)n(Cc1ccccc1)c(=O)n2Cc1ccc(Cl)cc1,3,/,?,/,4.6µM*,/
CNc1oc(/C=C/c2cccc(OC)c2)nc1C#N,-4,?,-24%,36%,?,-6%
CCOc1cc2c3c(c1)C1(Nc4ccccc4S1)C(=O)N3C(C)(C)CC2C (stereo not given),3,15,18µM*,25%,?,0%
CCOC(=O)Cn1cc(/C=N/NC(=O)c2cc3ccccc3o2)c2ccccc21,-9,?,0%,?,?,7%
COc1ccc(C(c2nnnn2-c2ccc3c(c2)OCCO3)N2CCN(C/C=C/c3ccccc3)CC2)cc1 (stereo not given),-6,?,16µM*,/,16µM*,/
COc1ccccc1CNC(=O)Cc1c(C)c2ccc(OC)c(OC)c2oc1=O,5,/,/,/,/,/
Cc1nc(/C=C/C(=O)N(C)Cc2cccs2)cs1,-2,/,/,/,/,/
COC(=O)c1ccc(Cc2ccc(C(=O)OC)o2)o1,1,-4,-14%,7%,-5%,6%
O=C1Nc2cccnc2N(C(=O)CCl)c2ccccc21,-9,-96*,3.3µM*,?,2.6µM*,-22%
COCc1c(C(=O)N/N=C(/C)c2cccs2)nnn1-c1nonc1N,-4,2,1%,-19%,31%,-1%
Cc1ccccc1NC(=S)N=Nc1c(O)n(C)c2ccc(S(=O)(=O)N3CCOCC3)cc12,0,-13,8.2µM*,0.32µM*,7.3µM*,0.79µM*
CCCCCCCCS(=O)CCO (stereo not given),1,/,/,/,/,/
CCN(Cc1ccccc1)C(=O)Cn1c(=O)n(-c2cccc(C)c2)c(=O)c2c1c1cc(OC)ccc1n2C,-1,/,12µM*,/,16µM*,/
COC(=O)C1=C(COc2ccccc2)NC(=O)NC1c1ccc2ccccc2c1 (stereo not given),2,-12,?,/,23µM*,/
COc1ccc(CNC(=O)c2ccc(N3CCCC3)c(NC(=O)NCc3ccc(C)cc3)c2)cc1,-9,/,16µM*,/,?,/
Cc1[nH]c2ccccc2c1C(=O)C(=O)NCC1CCN(C)CC1,-2,/,/,/,/,/
O=C(NCCCN1CCOCC1)c1ccccc1N1C(=O)[C@@H]2Cc3c([nH]c4ccccc34)C(c3cccc(Cl)c3)N2C1=O (stereo not given in full),3,39,9.2µM*,24%,10µM*,-22%
COc1ccc(-c2cc(=O)n(-c3ccc([N+](=O)[O-])cc3)[nH]2)cc1,-5,3,?,4%[10 µM],16µM*,-5%
Cc1[nH]c2ccc(-c3nnc(SCC(=O)NCc4ccco4)n3Cc3ccccc3)cc2c1C,1,0,?,18%,23µM*,7%
SMILES,LDHA inh,IL-1B inflam inh,DT40 TDP1 CPT,RORg inh,TDP1 cell noCPT,VP16 counter
CCn1c(N2CCN(Cc3ccc([N+](=O)[O-])cc3)CC2)nc2ccccc21,-16,-18,?,-17%,21µM*,4%
Cc1nc2ccc(-c3nc4ccccc4[nH]3)cc2[nH]1,-12,-8,?,?,?,-12%
CCc1c(C)nc2ncnn2c1N1CCCC(C(=O)NCc2ccco2)C1 (stereo not given),-7,7,?,-2%,?,?
CC(C)(C)[C@@H]1COC(=O)[C@@H](Cc2ccc(F)cc2)C/C=C\C[C@H](CC(=O)N(CCO)Cc2ccccc2)C(=O)N1,-1,-19,23µM*,/,?,/
Cc1cc(C)n2c(Nc3ccccc3)c(-c3ccccc3)nc2n1,-3,/,16µM*,/,?,/
CCN(CC)CCN(C(=O)/C=C/c1cccs1)c1nc2ccc(F)cc2s1,-2,-78*,?,-40%,?,-9%
Cc1occc1C(=O)N/N=C/c1c(O)ccc2ccccc12,8,125,0.65µM*,4µM*,1µM*,18µM*
COc1cc(-c2nc(CC(=O)NC3CCN(Cc4ccccc4)CC3)cs2)cc(OC)c1OC,-9,/,/,/,/,/
Cc1noc(/C=C\c2ccc(S(=O)(=O)N3CCOCC3)cc2)c1NC(=O)C1CC1,-2,/,/,/,/,/
CCOC(=O)c1ccc(Nc2nc3ccccc3nc2NS(=O)(=O)c2ccc(C)c(C)c2)cc1,9,/,/,/,/,/
COc1ccc(CC(NC(C)=O)C(=O)NC2CCN(S(=O)(=O)c3ccc(NC(C)=O)cc3)CC2)c(OC)c1 (stereo not given),-5,-17,26%,4%,-5%,5%
CN(C(=O)c1ccc2c(Cl)c3c(nc2c1)CCC3)c1ccccc1F,4,/,-17%,/,29µM*,/
CC(C)C[C@H]1CN=C(Nc2ccccc2)N1CC1CCC(C)CC1 (stereo not given in full),-4,-4,?,-11%,18µM*,3%
CCOC(=O)c1cc(C)n(CC2CCC(C(=O)Nc3cc(OC)cc(OC)c3)CC2)c1C (stereo not given),0,/,?,/,23µM*,/
Clc1cccc(Cc2c(-c3cccc(Br)c3)nc3ccc(Cl)cn23)c1,-5,0,?,/,?,/
CCCC[C@@H]1CNC(=S)N1CCc1cccc(F)c1,-4,-12,-74%,1.4µM*,?,4µM*
O=C(NCc1ccccn1)c1ccc2c(c1)-c1ccccc1C2,6,/,/,/,/,/
CCCNc1nc2ccccc2nc1C(=O)Nc1cc(C)ccc1C,-6,/,/,/,/,/
O=C(CCNC(=O)c1ccccc1Cl)Nc1nc2ccccc2[nH]1,-3,6,-2%,/,-13%,/
O=C(Cn1c(=O)oc2cc(S(=O)(=O)N3CCCC3)ccc21)N1CCN(c2ccccc2)CC1,-2,-8,?,-4%,?,-6%
CC(C)c1nnc(NC(=O)c2cc(=O)c3cc(Cl)ccc3o2)s1,-1,/,/,/,/,/
